Source: PubChem BioAssay (Sanford-Burnham Center for Chemical Genomics)
CD11b adhes inh: inhibitors of CD11b/CD18 adhesion to fibrinogen, primary screen, K562 cells, luminescence. inhibition, % at 10 µM. 93,000 compounds, 0.54% hits. ATPlite luminescence; Mn2+ added to activate the integrin. Integrin beta-2 (Homo sapiens) + Integrin alpha-M (Homo sapiens), P05107+P11215;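 active = primary inhibition of 50% or more at 10 µM, then 40% or more on retest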
Target sequence (P05107 whole entry, looked up, other chains not shown): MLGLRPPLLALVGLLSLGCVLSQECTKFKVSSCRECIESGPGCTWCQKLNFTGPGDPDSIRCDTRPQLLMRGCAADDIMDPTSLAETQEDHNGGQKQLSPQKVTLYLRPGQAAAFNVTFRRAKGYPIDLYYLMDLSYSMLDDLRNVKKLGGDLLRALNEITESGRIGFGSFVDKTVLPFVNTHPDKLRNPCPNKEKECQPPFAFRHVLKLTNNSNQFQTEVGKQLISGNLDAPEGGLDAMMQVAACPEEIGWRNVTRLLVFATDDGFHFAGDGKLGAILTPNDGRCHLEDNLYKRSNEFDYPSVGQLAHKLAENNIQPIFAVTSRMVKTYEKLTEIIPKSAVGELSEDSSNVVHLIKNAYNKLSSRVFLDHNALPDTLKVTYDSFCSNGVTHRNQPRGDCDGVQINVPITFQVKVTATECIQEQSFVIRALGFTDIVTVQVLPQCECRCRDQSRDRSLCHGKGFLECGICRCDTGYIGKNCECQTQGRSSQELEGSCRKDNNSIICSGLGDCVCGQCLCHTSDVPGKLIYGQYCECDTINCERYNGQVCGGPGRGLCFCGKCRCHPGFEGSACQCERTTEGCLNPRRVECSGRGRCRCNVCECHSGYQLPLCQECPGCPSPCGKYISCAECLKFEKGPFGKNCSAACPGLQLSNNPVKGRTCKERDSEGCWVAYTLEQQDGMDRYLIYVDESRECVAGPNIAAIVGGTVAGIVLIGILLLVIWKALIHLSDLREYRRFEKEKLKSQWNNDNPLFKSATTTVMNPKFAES
CYP2C9 inhib: blockers of cytochrome P450 2C9 activity – biochemical, luminescence, ADME assay, primary screen. P11712. CYP2C9 Supersomes, luciferin-H conversion. inhibition, % at 5 µM. 96,000 compounds, 20% hits. AID 777, 2007;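 active = blocking of liver enzyme CYP2C9 beyond about 50% at 5 µM, limit read from the data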
CYP2C19 activ: human CYP2C19 activators, primary screen, biochemical, luminescence. Cytochrome P450 2C19 (Homo sapiens), P33261. recombinant CYP2C19, luciferin-H EGE luminescence; stronger effect = higher value; 0 = fully inhibited enzyme, 1 = untreated enzyme. 96,000 tested, under 10 active. activation factor at 5 µM. AID 1025, 2008;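 active = activation factor of at least 2 at 5 µM in the primary screen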
CYP2C19 inh: blockers of cytochrome P450 2C19 activity – biochemical, luminescence, ADME assay, primary screen; P33261; CYP2C19 Supersomes, luciferin-H EGE luminescence, 30 min; inhibition, % at 5 µM; 96,000 compounds, 21% hits; AID 778, 2007;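 active = CYP2C19 inhibition above a set limit at 5 µM in the primary screen, cut at about 50% in these data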
CYP2C9 act: human CYP2C9 activators, primary screen, biochemical, luminescence | 96,000 compounds, 1.4% hits | AID 1024, 2008 | Cytochrome P450 2C9 (Homo sapiens), P11712 | activation factor at 5 µM | recombinant CYP2C9, luciferin-H conversion; stronger effect = higher value; factor 1 = untreated enzyme, 0 = blocked;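 active = activation factor of 2 or more for CYP2C9 at a 5 µM dose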
Mac1 fbg enh: enhancers of CD11b/CD18 adhesion to fibrinogen, primary screen, K562 cells, luminescence; 93,000 compounds, 0.07% hits; activation, % at 10 µM; ATPlite luminescence; Integrin beta-2 (Homo sapiens) + Integrin alpha-M (Homo sapiens), P05107+P11215;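 active = 10 µM primary screen giving 50% or more activity, confirmed by 40% or more on retest at that dose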
A number is an active result; n = inactive; x = no result given. Rows were chosen to be rich in hits. Some 28% of all compounds tested hit in one or more screens of this group.

SMILES | CD11b adhes inh | CYP2C9 inhib | CYP2C19 activ | CYP2C19 inh | CYP2C9 act | Mac1 fbg enh
CCOC(=O)C(NC(=O)c1ccccc1OCC)(Nc1ncccn1)C(F)(F)F (stereo unspecified) | n | n | n | n | n | n
CCOC(=O)c1c(-c2ccccc2)csc1NC(=O)CSc1nnnn1C | n | 80 | n | n | n | n
CCN1CCN(S(=O)(=O)c2cc(OCC(=O)NC3CCCCC3)c(C)cc2Cl)CC1 | 58.5 | 56.4 | n | n | n | n
Nc1nnnn1/N=C/c1cccc(Oc2ccccc2)c1 | n | n | n | 56.0 | n | n
CC1CN(c2ccccc2)C(=O)CS1 (stereo unspecified) | n | n | n | n | n | n
CCS(=O)(=O)NCCc1csc(-c2ccccc2)n1 | n | n | n | 72.8 | n | n
O=C(CSc1nnc(-c2cccnc2)n1Cc1ccco1)c1ccccc1 | n | n | n | n | n | n
COc1ccc(-c2nnc(SC(C)C(=O)NNC(=O)c3ccc(C)cc3)o2)cc1 (stereo unspecified) | n | x | x | x | x | n
O=C(COc1ccc2ccccc2c1)NCCNC(=O)COc1ccc2ccccc2c1 | n | n | n | n | n | n
O=C(NCC1CCCCC1)c1ccco1 | n | n | n | 66 | n | n
CCCn1nc(NC(=O)c2cccs2)c2cc3ccccc3nc21 | x | n | n | n | n | x
O=C1c2[nH]nc(-c3ccccc3O)c2C(c2ccc(F)cc2)N1CC1CCCO1 (stereo unspecified) | n | n | n | n | n | n
CC(C)Oc1ccc2ccccc2c1C=O | n | n | n | n | n | n
CCOc1ccccc1C1CC(=O)Nc2cc3c(cc21)OCCO3 (stereo unspecified) | n | 69 | n | 54 | n | n
CCCN(CCO)Cc1cccc(Br)c1 | n | n | n | n | n | n
CCc1nc2sc3c(c2c(=O)n1N)CCC3 | n | n | n | n | n | n
COC(=O)c1sccc1-c1ccc(C(=O)Nc2cccc(Cl)c2)o1 | x | 72 | n | n | n | x
COc1ccc(NC(=O)C2CC(=O)N(C(C)C)C2)cc1 (stereo unspecified) | n | n | n | n | n | n
COc1ccc(OC)c(-c2cc(C(=O)Nc3sc4c(c3C#N)CCC(C)C4)c3ccccc3n2)c1 (stereo unspecified) | n | n | n | n | n | 93.2
COc1ccc(S(=O)(=O)NCCSc2ccccc2)cc1OC | n | n | n | 97.2 | 2.4 | n
COC(=O)\C(C(C)=O)=C(/C=C/C=C/C=C/N(C)C)N(C)C | x | n | n | n | n | x
O=C(Nc1cccc(F)c1)C1C2C=CC3(CN(CCCN4CCOCC4)C(=O)C13)O2 (stereo unspecified) | n | n | n | n | n | n
Cc1cccc(NC(=O)CSc2nnc(CSc3nc(C)cc(C)n3)n2Cc2ccco2)c1 | n | n | n | n | n | n
O=S(=O)(NCCCCCNS(=O)(=O)c1ccccc1)c1ccccc1 | n | n | n | n | n | n
Cc1cccc(C)c1OCC(=O)NNC(=O)Nc1ccc(Cl)cc1 | n | n | n | n | n | n
SMILES | CD11b adhes inh | CYP2C9 inhib | CYP2C19 activ | CYP2C19 inh | CYP2C9 act | Mac1 fbg enh
CCOC(=O)C1CCCN(Cc2cc(OC)c(O)c(OC)c2)C1 (stereo unspecified) | x | n | n | n | n | x
CC1Cc2ccccc2N1C(=O)COC(=O)CNC(=O)c1ccc(Br)o1 (stereo unspecified) | n | 51 | n | 66 | n | n
O=C(c1ccc(Br)o1)N1CCN(c2ccccc2F)CC1 | n | n | n | 92 | n | n
CCOc1ccc(CC(=O)NCc2cn3c(C)csc3n2)cc1 | n | n | n | n | n | n
CCOCC(=O)Nc1cc(-c2cn3cccnc3n2)ccc1C | n | n | n | n | n | n
CCOC(=O)C1=C(C)NC(=O)NC1/C=C/c1ccccc1 (stereo unspecified) | n | n | n | n | n | n
CCOC1(OCC)N=C(N)C2(C#N)C(c3cccc(C)c3)C12C#N (stereo unspecified) | x | n | n | n | n | x
Oc1ccc(Cl)cc1-c1cc(-c2ccccc2)n[nH]1 | n | n | n | 50.8 | n | n
O=C(N/N=C/c1c[nH]c2ccccc12)c1ccn(Cc2ccc(Cl)cc2)n1 | x | n | n | 65 | n | x
COC(=O)Nc1ccc(C)cc1NC(=O)OC | n | n | n | n | n | n
O=C(C1Cc2ccccc2CN1S(=O)(=O)c1cccs1)N1CCCCCC1 (stereo unspecified) | n | n | n | 82.0 | n | n
Cc1ccc(C)c(NS(=O)(=O)c2c(C)ccc3nsnc23)c1 | n | n | n | n | n | n
CC(C)N(C(=O)C(=O)c1cccn1-c1ccccc1C#N)C(C)C | n | n | n | 54 | n | n
CCc1ccc(OCc2nnc(SCC(=O)NCc3ccco3)o2)cc1 | n | n | n | n | n | n
O=C(COc1ccccc1Cl)Nc1cc(Cl)ccc1Oc1ccccc1 | n | n | n | n | n | n
O=c1cc(CN2CCN(C/C=C/c3ccccc3)CC2)c2cc(O)ccc2o1 | n | n | n | n | n | n
O=C(O)COc1ccc2c3c(c(=O)oc2c1)CCC3 | n | n | n | n | n | n
CC(=O)Nc1ccc(Cc2ccncc2)cc1 | n | 87 | n | 97 | n | n
O=C(O)CCC(=O)Nc1ccc(Br)cn1 | n | n | n | 50.2 | n | n
CCOC(=O)/C=C1\SCC(=O)N1CC(O)CN1C(=O)CS/C1=C\C(=O)OCC | n | n | n | n | n | n
CCc1nc(N2CCOCC2)c(C#N)c2c1CCCC2 | n | n | n | 78 | n | n
COc1ccc(OC)c(C2C(C(C)=O)=C(O)C(=O)N2Cc2cccnc2)c1 (stereo unspecified) | n | n | n | n | n | n
CNC(=S)NCCc1ccc(OC)c(OC)c1 | n | n | n | 56 | n | n
CCOC(=O)c1cnc(-n2nc(C)cc2C)nc1N(CC)CC | n | 78.6 | n | n | n | n
Cc1nc2ccc(S(=O)(=O)N(C)CC(=O)NCc3ccc4c(c3)OCO4)cc2s1 | n | 53.4 | n | 57.2 | n | n
SMILES | CD11b adhes inh | CYP2C9 inhib | CYP2C19 activ | CYP2C19 inh | CYP2C9 act | Mac1 fbg enh
C=CCn1c(SCC(=O)Nc2c(C)n(C)n(-c3ccccc3)c2=O)nc2scc(-c3ccccc3)c2c1=O | n | 83.2 | n | n | n | n
CCOc1ccc2ccccc2c1/C=N/n1cncn1 | n | 58 | n | n | n | n
CCOc1ccc(NC(N)=O)cc1OCC | n | n | n | n | n | n
O=C(N/N=C/c1cc(Br)c(Br)o1)c1cccnc1 | n | x | x | x | x | n
CCCc1nc(SCc2ccccn2)c2c(=O)n(C)c(=O)n(C)c2n1 | n | 71 | n | n | n | n
NC(=O)c1oc2ccccc2c1NC(=O)CCc1ccccc1 | n | n | n | 81.6 | 2.2 | n
